Of roughly 7,900 targets only a part is listed; those with a hit were picked by preference. About 0.6% of all pairs of compound and target were hits. A number with no mark means an inactive call.
What was measured:
Experiment in all cases: log2 fold change, soluble protein after heating vs DMSO (PISA); higher = thermal stabilisation; K562 cells, 10 uM, 30 min; active = over 0.2 and 3.5 SD of the protein, either way, in both replicates (recomputed)
[1] = compound: COC1=CC=C(C=C1)CN2C=CC3=C2C=C(C=C3)C(=O)NO
Outline: (§1)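 K562 cells (2×10^6 cells/mL) were treated with 10 μM compound for 30 min, and aliquots were heated for 3 min over 48°C-58°C. Pooled aliquots were extracted in PBS with 0.5% NP-40 at 4°C, and the supernatant after 21,000xg for 90 min was measured by TMTpro 16plex LC-MS/MS with channel sums equalised. Reported thermal stability, relative to control samples and from duplicates, is a log2 fold change.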

filanesib = compound: CON(C)C(=O)N1N=C(c2cc(F)ccc2F)S[C@@]1(CCCN)c1ccccc1 [filanesib]
Outline: as §1

zotarolimus = compound: CO[C@H]1C[C@@H]2CC[C@@H](C)[C@@](O)(O2)C(=O)C(=O)N2CCCC[C@H]2C(=O)O[C@H]([C@H](C)C[C@@H]2CC[C@H](n3cnnn3)[C@H](OC)C2)CC(=O)[C@H](C)/C=C(\C)[C@@H](O)[C@@H](OC)C(=O)[C@H](C)C[C@H](C)/C=C/C=C/C=C/1C [zotarolimus]
Outline: as §1

idasanutlin = compound: COc1cc(C(=O)O)ccc1NC(=O)[C@@H]1N[C@@H](CC(C)(C)C)[C@](C#N)(c2ccc(Cl)cc2F)[C@H]1c1cccc(Cl)c1F [idasanutlin]
Outline: as §1

alisertib = compound: COc1cc(Nc2ncc3c(n2)-c2ccc(Cl)cc2C(c2c(F)cccc2OC)=NC3)ccc1C(=O)O [alisertib]
Outline: as §1

[2] = compound: COc1cc2nc(-c3cc(F)ccc3O)nc(N[C@@H]3CNC[C@H]3C(C)(C)O)c2cc1OC
Outline: as §1

gefitinib = compound: COc1cc2ncnc(Nc3ccc(F)c(Cl)c3)c2cc1OCCCN1CCOCC1 [gefitinib]
Outline: as §1

[3] = compound: COc1cccc2cc(-c3nc([C@H]4CC[C@H](C(=O)O)CC4)n4ncnc(N)c34)[nH]c12
Outline: as §1

lapatinib = compound: CS(=O)(=O)CCNCc1ccc(-c2ccc3ncnc(Nc4ccc(OCc5cccc(F)c5)c(Cl)c4)c3c2)o1 [lapatinib]
Outline: as §1

pictilisib = compound: CS(=O)(=O)N1CCN(Cc2cc3nc(-c4cccc5[nH]ncc45)nc(N4CCOCC4)c3s2)CC1 [pictilisib]
Outline: as §1

Sequence of UniProt Q8IZ69 (Q8IZ69 whole entry, looked up): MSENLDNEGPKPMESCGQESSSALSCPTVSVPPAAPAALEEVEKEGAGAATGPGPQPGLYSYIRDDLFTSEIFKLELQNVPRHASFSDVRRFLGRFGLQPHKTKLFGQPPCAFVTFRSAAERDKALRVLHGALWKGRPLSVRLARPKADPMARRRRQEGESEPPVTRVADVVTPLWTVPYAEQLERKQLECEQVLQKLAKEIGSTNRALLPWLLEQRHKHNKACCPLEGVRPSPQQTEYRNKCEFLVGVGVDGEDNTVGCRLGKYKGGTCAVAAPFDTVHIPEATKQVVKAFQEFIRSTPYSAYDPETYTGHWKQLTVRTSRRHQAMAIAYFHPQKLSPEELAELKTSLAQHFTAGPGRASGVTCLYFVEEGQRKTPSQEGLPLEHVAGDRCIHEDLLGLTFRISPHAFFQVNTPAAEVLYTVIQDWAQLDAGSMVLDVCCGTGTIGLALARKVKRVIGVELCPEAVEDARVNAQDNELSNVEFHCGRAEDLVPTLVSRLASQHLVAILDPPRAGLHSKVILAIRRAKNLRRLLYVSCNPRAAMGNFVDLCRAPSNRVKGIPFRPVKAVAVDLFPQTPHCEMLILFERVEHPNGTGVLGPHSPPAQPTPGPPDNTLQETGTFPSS
Sequence of UniProt P51809 (P51809 whole entry, looked up): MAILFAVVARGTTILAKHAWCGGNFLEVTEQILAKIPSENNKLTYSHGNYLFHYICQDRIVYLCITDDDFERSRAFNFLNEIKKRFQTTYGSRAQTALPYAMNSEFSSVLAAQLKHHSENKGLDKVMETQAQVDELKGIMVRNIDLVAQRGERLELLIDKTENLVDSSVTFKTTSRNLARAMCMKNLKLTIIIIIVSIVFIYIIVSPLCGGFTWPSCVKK
Sequence of UniProt A0PJW6 (A0PJW6 whole entry, looked up): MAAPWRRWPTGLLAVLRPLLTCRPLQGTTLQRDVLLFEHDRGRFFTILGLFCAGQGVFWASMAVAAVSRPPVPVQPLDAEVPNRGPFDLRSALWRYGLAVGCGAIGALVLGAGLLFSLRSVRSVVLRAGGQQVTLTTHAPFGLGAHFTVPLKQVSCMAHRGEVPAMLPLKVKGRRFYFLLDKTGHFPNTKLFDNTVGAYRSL
Sequence of UniProt Q8WVY7 (Q8WVY7 whole entry, looked up): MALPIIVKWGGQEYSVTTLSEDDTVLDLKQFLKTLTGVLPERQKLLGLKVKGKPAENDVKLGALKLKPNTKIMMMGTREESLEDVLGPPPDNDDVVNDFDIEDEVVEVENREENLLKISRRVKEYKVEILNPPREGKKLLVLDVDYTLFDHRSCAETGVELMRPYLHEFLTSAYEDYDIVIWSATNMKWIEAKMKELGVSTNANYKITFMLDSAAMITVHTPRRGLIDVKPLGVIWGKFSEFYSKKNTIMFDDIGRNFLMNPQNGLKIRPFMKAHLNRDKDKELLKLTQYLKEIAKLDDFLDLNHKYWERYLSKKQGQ
Sequence of UniProt O95155 (O95155 whole entry, looked up): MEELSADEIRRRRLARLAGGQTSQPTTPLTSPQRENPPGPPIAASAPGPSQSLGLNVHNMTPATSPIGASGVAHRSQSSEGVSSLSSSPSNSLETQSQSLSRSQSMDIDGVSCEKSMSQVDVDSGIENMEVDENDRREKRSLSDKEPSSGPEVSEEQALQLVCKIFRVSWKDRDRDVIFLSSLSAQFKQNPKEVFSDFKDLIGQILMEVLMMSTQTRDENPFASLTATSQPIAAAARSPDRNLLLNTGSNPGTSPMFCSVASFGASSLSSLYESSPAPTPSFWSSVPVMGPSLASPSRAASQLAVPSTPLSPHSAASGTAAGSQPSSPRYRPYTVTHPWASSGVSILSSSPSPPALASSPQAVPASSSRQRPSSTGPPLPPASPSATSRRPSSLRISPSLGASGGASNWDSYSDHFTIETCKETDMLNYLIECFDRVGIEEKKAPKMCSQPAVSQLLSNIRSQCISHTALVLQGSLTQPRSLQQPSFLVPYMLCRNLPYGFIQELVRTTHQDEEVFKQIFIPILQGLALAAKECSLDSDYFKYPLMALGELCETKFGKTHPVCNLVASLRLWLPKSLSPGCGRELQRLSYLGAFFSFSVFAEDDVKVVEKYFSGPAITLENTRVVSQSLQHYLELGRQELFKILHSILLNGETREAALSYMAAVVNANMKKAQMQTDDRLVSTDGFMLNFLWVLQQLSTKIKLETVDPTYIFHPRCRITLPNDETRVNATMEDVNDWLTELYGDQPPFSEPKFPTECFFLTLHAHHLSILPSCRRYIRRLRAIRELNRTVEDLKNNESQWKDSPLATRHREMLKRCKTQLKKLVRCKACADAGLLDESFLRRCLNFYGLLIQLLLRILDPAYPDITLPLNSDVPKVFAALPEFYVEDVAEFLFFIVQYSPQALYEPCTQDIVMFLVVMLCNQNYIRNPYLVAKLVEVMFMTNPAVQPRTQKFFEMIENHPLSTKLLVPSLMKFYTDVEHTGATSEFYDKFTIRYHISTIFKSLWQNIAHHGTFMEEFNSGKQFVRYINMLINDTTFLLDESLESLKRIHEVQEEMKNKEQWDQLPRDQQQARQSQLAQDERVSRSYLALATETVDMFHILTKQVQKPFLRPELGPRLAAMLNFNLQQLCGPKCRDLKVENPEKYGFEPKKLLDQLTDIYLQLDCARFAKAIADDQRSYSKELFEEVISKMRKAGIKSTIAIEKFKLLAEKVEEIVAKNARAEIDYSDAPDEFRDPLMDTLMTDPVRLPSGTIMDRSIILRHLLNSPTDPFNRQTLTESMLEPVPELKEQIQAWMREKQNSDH
Sequence of UniProt Q9UBK9 (Q9UBK9 whole entry, looked up): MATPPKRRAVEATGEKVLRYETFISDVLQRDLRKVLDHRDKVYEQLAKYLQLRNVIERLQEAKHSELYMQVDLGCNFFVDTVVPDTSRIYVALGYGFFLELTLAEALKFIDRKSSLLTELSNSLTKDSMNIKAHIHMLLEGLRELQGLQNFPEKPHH
Sequence of UniProt Q9UGM6 (Q9UGM6 whole entry, looked up): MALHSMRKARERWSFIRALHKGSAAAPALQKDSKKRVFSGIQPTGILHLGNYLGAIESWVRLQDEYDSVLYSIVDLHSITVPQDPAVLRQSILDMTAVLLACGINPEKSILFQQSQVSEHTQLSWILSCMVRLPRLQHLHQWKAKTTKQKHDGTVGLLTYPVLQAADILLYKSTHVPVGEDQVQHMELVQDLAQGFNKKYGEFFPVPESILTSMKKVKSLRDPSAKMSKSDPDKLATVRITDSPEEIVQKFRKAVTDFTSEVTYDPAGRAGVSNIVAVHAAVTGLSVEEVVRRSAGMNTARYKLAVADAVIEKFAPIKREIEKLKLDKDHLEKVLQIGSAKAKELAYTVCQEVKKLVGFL
Sequence of UniProt P11388 (P11388 whole entry, looked up): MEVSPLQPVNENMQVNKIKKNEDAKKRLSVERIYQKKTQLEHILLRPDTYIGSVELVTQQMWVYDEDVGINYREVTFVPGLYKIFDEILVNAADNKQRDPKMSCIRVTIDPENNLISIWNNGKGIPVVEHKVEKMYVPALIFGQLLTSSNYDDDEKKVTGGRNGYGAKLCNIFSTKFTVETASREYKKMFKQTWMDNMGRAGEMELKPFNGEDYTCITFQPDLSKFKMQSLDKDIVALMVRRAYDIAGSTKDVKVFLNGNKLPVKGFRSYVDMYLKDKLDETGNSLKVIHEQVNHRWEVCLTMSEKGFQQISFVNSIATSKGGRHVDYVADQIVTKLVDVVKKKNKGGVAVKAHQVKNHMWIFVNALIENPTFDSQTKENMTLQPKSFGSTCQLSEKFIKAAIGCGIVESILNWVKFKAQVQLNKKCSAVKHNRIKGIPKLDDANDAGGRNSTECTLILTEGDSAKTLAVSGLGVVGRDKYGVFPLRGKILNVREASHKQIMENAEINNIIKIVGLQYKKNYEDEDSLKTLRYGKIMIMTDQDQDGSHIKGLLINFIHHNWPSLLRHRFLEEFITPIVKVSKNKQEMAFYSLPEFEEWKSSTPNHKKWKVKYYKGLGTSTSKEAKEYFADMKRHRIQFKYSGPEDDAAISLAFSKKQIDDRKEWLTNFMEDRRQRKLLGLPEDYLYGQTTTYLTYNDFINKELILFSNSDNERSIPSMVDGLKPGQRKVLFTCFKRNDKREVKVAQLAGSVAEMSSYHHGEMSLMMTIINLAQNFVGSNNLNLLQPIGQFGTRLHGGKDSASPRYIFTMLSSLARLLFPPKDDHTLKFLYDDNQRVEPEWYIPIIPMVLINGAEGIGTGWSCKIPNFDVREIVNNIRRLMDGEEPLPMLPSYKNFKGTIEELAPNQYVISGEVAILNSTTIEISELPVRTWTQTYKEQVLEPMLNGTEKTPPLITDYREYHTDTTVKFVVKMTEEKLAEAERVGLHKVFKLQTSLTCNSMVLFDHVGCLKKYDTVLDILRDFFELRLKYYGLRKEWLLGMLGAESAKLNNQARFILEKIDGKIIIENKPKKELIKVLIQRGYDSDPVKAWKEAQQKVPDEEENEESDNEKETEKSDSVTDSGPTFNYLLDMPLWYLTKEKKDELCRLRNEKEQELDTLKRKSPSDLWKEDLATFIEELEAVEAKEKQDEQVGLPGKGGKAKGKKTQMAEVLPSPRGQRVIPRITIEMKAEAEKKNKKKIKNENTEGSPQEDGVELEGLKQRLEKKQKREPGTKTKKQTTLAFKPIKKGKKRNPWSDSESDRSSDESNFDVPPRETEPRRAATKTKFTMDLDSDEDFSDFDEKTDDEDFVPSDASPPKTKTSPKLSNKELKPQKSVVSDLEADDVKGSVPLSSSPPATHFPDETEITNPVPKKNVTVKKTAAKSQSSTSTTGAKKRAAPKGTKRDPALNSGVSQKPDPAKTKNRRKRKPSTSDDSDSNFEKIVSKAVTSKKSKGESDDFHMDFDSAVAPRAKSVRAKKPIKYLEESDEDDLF
Sequence of UniProt Q8IY95 (Q8IY95 whole entry, looked up): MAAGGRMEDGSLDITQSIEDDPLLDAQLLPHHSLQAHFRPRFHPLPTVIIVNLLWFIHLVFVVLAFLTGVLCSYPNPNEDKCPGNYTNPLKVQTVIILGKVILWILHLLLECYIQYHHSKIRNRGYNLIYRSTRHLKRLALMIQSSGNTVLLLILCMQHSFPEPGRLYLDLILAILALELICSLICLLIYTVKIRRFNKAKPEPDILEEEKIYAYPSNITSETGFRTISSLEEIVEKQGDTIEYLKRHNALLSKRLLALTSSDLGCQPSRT

Target | log2 fold change [1] | log2 fold change (filanesib) | log2 fold change (zotarolimus) | log2 fold change (idasanutlin) | log2 fold change (alisertib) | log2 fold change [2] | log2 fold change (gefitinib) | log2 fold change [3] | log2 fold change (lapatinib) | log2 fold change (pictilisib)
WRB (UniProt O00258) | -0.036 | -0.041 | -0.019 | -0.032 | -0.031 | -0.066 | 0.012 | 0.051 | 0.03 | 0.094
TMEM223 (UniProt A0PJW6) | -0.042 | -0.109 | 0.083 | -0.112 | -0.046 | -0.147 | -0.028 | 0.038 | 0.018 | -0.007
VDAC1 (UniProt P21796) | 0 | -0.036 | -0.01 | -0.004 | -0.033 | -0.023 | -0.007 | 0.052 | 0 | 0.002
VPS41 (UniProt P49754) | 0.004 | -0.085 | 0.015 | -0.068 | 0.038 | -0.032 | -0.002 | -0.063 | 0.008 | -0.028
TNFAIP8 isoform 4 (UniProt O95379) | 0.027 | -0.015 | 0.085 | -0.055 | -0.01 | 0.046 | 0.028 | 0.041 | 0.065 | -0.027
TXNIP (UniProt Q9H3M7) | -0.013 | -0.148 | 0.172 | 0.035 | -0.198 | -0.074 | 0.002 | -0.119 | 0.228 | 0.142
UBLCP1 (UniProt Q8WVY7) | -0.046 | -0.001 | -0.008 | -0.013 | 0.028 | 0.181 | 0.044 | -0.034 | 0.021 | 0.028
WARS2 (UniProt Q9UGM6) | -0.072 | -0.089 | -0.034 | 0.014 | -0.025 | 0.062 | -0.035 | 0 | -0.127 | 0.037
UFM1 (UniProt P61960) | 0.048 | -0.08 | -0.139 | 0.28 | -0.001 | 0.01 | 0.069 | 0.055 | -0.002 | –
TMEM192 (UniProt Q8IY95) | -0.036 | -0.162 | -0.047 | 0.037 | -0.048 | -0.009 | -0.047 | 0.099 | -0.02 | 0.038
VAMP7 (UniProt P51809) | 0.035 | -0.095 | -0.005 | -0.111 | -0.072 | 0.099 | 0.033 | 0.012 | -0.005 | -0.001
TRAPPC11 (UniProt Q7Z392) | 0.015 | -0.018 | 0.024 | -0.039 | -0.052 | -0.03 | -0.012 | -0.019 | -0.014 | 0.042
TRMT2A (UniProt Q8IZ69) | -0.322 (active) | 0.061 | 0.016 | 0.04 | -0.051 | -0.158 | -0.006 | -0.071 | 0.016 | -0.096
VARS2, A0A0G2JL52 | 0.061 | -0.078 | 0.001 | -0.04 | -0.01 | -0.017 | -0.009 | 0.064 | 0.022 | 0.024
UBE2J1 (UniProt Q9Y385) | -0.209 | 0.119 | 0.046 | -0.12 | -0.259 | 0.232 | -0.035 | 0.241 | -0.064 | -0.081
TSFM (UniProt P43897) | 0.152 | -0.146 | 0.042 | 0.039 | 0.047 | 0.12 | 0.117 | -0.002 | -0.006 | 0.066
TMEM208 (UniProt Q9BTX3) | -0.131 | -0.254 | -0.111 | -0.137 | 0.109 | 0.019 | -0.055 | -0.146 | -0.151 | -0.17
WBP4 (UniProt O75554) | 0.001 | -0.082 | -0.025 | 0.022 | -0.042 | -0.009 | 0.014 | -0.003 | 0.05 | -0.139
USP25 isoform 3 (UniProt Q9UHP3) | -0.011 | 0.037 | 0.014 | -0.039 | 0.027 | 0.004 | 0.032 | 0.022 | 0.001 | 0.018
USP24 (UniProt Q9UPU5) | -0.03 | -0.179 | 0.397 (active) | -0.342 (active) | -0.008 | 0.116 | 0.099 | 0.385 (active) | 0.019 | 0.258
UBE4A isoform 2 (UniProt Q14139) | 0.037 | -0.023 | -0.003 | 0.008 | -0.003 | -0.024 | -0.056 | -0.073 | 0.022 | 0.016
TOP2A isoform 4 (UniProt P11388) | 0.052 | 0.486 | 0.079 | 0.24 | -0.144 | -0.029 | -0.042 | -0.4 | 0.13 | -0.071
TMEM177 (UniProt Q53S58) | -0.037 | -0.115 | 0.019 | -0.077 | -0.199 | -0.154 | 0.077 | 0.086 | -0.016 | 0.151
TOM1 isoform 2 (UniProt O60784) | -0.118 | -0.031 | -0.001 | 0.056 | -0.002 | -0.039 | -0.031 | 0 | 0.014 | -0.154
UBE4B isoform 4 (UniProt O95155) | 0.04 | -0.009 | -0.008 | -0.031 | -0.035 | 0.021 | -0.048 | 0.021 | -0.01 | 0.063
UXT isoform 2 (UniProt Q9UBK9) | 0.473 (active) | 0.001 | -0.067 | 0.026 | -0.016 | 0.033 | 0.049 | -0.025 | 0.077 | 0.25
TMEM9B (UniProt Q9NQ34) | 0.001 | -0.039 | 0.014 | 0.036 | -0.032 | 0.011 | -0.047 | -0.068 | -0.118 | 0.07
VKORC1 (UniProt Q9BQB6) | 0.079 | -0.077 | 0.022 | -0.089 | 0.016 | -0.019 | -0.05 | -0.144 | -0.06 | -0.021
XPO6 (UniProt Q96QU8) | -0.453 | -0.074 | 0.047 | -0.079 | 0.171 | 0.064 | -0.029 | -0.052 | -0.055 | -0.025
VPS28 (UniProt Q9UK41) | -0.17 | -0.061 | 0.008 | -0.076 | 0.07 | 0.038 | 0.027 | 0.033 | 0.023 | 0.059

From the supplement of paper PMC10849652
